Source: PubChem BioAssay (several laboratories)
GluA2 TARP mod = modulators of GluA2-stargazin AMPA receptor complexes, primary screen, cell-based, membrane potential dye. Voltage-dependent calcium channel gamma-2 subunit (Mus musculus) + Glutamate receptor 2 …. HEK293 GluA2+stargazin, membrane potential dye (FDSS), glutamate EC50; hits were called plate by plate, in both directions. calls only at 30 µM. 40,000 tested, 3.5% active. AID 1259245, 2017;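 active = any of four per-well response measures lying three or more SD from its plate-wide compound average, in either direction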
Target sequence (O88602 whole entry, looked up): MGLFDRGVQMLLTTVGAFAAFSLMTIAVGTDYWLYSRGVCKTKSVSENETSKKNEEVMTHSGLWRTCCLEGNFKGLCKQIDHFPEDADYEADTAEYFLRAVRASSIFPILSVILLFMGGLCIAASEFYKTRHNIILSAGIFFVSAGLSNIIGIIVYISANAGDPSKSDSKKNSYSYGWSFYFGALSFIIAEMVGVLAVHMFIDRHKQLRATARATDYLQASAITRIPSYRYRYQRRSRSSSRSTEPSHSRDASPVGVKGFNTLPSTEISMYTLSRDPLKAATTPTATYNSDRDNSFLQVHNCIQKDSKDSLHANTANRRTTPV
Target sequence (P19491 whole entry, looked up): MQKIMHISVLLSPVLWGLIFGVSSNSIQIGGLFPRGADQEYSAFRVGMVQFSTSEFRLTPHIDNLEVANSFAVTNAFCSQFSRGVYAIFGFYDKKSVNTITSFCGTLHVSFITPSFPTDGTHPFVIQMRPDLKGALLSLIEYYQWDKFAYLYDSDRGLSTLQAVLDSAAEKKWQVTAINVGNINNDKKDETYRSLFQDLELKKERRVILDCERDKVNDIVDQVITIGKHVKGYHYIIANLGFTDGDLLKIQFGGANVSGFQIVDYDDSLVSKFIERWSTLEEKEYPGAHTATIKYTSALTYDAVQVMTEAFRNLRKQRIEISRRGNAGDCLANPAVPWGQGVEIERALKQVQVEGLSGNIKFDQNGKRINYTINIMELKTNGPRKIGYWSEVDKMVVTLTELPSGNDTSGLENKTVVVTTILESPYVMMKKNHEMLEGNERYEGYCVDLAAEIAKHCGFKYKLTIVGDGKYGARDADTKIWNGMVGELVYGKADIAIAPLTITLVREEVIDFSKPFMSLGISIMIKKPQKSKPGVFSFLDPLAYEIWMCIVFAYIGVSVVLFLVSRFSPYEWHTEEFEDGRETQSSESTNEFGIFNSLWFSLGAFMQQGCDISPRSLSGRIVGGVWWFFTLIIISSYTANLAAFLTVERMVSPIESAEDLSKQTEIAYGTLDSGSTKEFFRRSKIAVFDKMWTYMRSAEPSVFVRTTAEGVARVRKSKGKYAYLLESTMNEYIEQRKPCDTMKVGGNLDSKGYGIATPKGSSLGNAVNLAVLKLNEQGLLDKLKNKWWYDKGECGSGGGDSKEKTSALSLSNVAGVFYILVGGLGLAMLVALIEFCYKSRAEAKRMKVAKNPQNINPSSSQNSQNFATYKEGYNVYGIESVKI
GIRK2 activator = activators of NPY4-receptor-primed GIRK2 channels, summary, cell-based, HEK293, thallium flux | activation (% efficacy), % for hits at 37.5 µM | HEK293 GIRK2/NPY4 cells, thallium flux fluorescence | 34,000 tested, under 10 active | G protein-activated inward rectifier potassium channel 2 (Homo sapiens), P48051;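 active = primary screen hit, no activity in plain HEK293 cells, and in GIRK2-only cells above 5% efficacy rising with concentration; inactive = the rest, including fluorescent compounds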;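 also: efficacy is normalized control-subtracted fluorescence 15 s after thallium addition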
Starred values were filed as active, the others as inactive; i = inactive; nt = no result given; + = active, no number; ! = a repeat was not active. The sample as a whole holds a higher share of hits than the screen did.

SMILES	GluA2 TARP mod	GIRK2 activator
O=C(CSc1ccc(F)cc1)NCC1CCN(C(=O)c2ccccc2F)CC1	+	i
Cn1ccc(C(=O)N(Cc2cccnc2)c2nc3c(Cl)cccc3s2)n1	i	i
Cc1cc(N2CC(C)OC(C)C2)nc2ccccc12 (configuration not stated)	+	nt
O=C(O)CCN1CCN(Cc2ccc(Cl)cc2)CC1	+	i
CCCS(=O)(=O)N1CCCc2ccc(NS(=O)(=O)c3ccc(OC)c(OC)c3)cc21	i	nt
O=S(=O)(NCCOc1ccc(-c2ccc(F)cc2)nn1)c1ccc(Br)cc1	+	i
Cc1c(C(=O)Nc2cccc(N3CCCC3=O)c2)cccc1[N+](=O)[O-]	+	i
COC(=O)C1=C(CS(=O)(=O)c2ccc(OC)c(OC)c2)NC(=O)NC1c1cccc(Cl)c1 (configuration not stated)	i	nt
O=C(COc1ccccc1C1CC(c2ccccc2)=NN1C(=O)c1ccccc1)NCCO (configuration not stated)	+	nt
Cc1ccc(OCC(O)Cn2c(N3CCN(C)CC3)nc3c2c(=O)n(C)c(=O)n3C)cc1C (configuration not stated)	+	nt
COC(=O)C(C)Oc1ccc2c(c1)O/C(=C\c1c(F)cccc1Cl)C2=O (configuration not stated)	i	nt
O=C(CCCc1ccccc1)Nn1cnc2c(cnn2-c2ccccc2)c1=O	i	i
O=S(=O)(NCC#CCN1CCCCC1)c1ccc2ccccc2c1	+	nt
COC(=O)N1CCC(CNS(=O)(=O)c2ccc(C(F)(F)F)cc2)CC1	i	i
COc1cc(NC(=O)Cn2ccc3ccn(Cc4ccccc4)c3c2=O)cc(OC)c1	nt	i
COc1ccc(CCNC(=O)COc2ccccc2)cc1OC	i	i
O=C(NCC1CCN(Cc2ccccc2)CC1)C(=O)Nc1ccc2c(c1)OCO2	+	i
O=C(CCc1csc(NC(=O)c2ccc(Cl)cc2)n1)Nc1ccc2c(c1)OCO2	i	i
CC(C)CCNC(=O)C(=O)c1cn(CC(=O)N2CCOCC2)c2ccccc12	i	nt
O=C(Nc1ccc2c(c1)OCO2)c1cc(=O)c(OCc2ccccc2)co1	i	i
O=c1ccc(-c2cccs2)nn1CCCNS(=O)(=O)c1cccc(C(F)(F)F)c1	+	i
CCN(CC)C(=O)Oc1ccc2c(c1)O/C(=C\c1ccc(OC)cc1OC)C2=O	i	nt
CCN1CCc2c(sc(NC(=O)c3ccc(OC)c(OC)c3)c2-c2nc3ccccc3s2)C1	+	nt
O=C(CCSc1ccccc1)NCCC(O)c1cccs1 (configuration not stated)	i	i
Cc1cc(N2CCCC2)nc(N2CCN(C(=O)c3ccccc3)CC2)n1	+	nt
SMILES	GluA2 TARP mod	GIRK2 activator
COc1cc(OC)cc(-c2noc(CSc3nc4ccccc4c(=O)n3C(C)C)n2)c1	i	i
COc1cc(-c2nnc(NC(=O)c3ccccc3SC)o2)cc(OC)c1OC	i	nt
COc1ccc(-c2noc(CSc3nc4ccccc4c(=O)n3Cc3ccco3)n2)cc1OC	+	nt
O=C(CSc1nc(=O)n(CCCO)c2c1CCC2)Nc1ccc(F)c([N+](=O)[O-])c1	i	i
C#CCn1c(SCCOc2cccc(OC)c2)nc2ccccc21	+	nt
Cn1c(=O)[nH]c(=O)c2c1nc(N1CCN(CC(N)=O)CC1)n2CCCc1ccccc1	+	nt
Cn1c(=O)c2c(nc(N=Nc3c(O)[nH]c4ccccc34)n2Cc2ccccc2)n(C)c1=O	i	nt
CCN(CC)CCn1c(SCC#N)nc2cc(C(=O)OC)ccc2c1=O	+!	i
O=C(Nc1cccs1)N1CC(c2nc(-c3cccc(C(F)(F)F)c3)no2)C1	nt	i
COc1ccc(C(=O)Nc2ccc([N+](=O)[O-])cn2)cc1OC	+	nt
CN(C)CCNC(=O)C(=O)NCCC(O)c1ccco1 (configuration not stated)	i	i
CC(C)c1nnc(C2CCN(C(=O)CCSc3ccccc3)CC2)o1	i	i
Cn1c(=O)c2cc(C(=O)NCc3ccccc3)sc2n(C)c1=O	i	i
NC(=O)Cc1csc(NC(=O)C2CN(c3nc4c(F)cccc4s3)C2)n1	i	i
Cc1cc(-c2nnc(NC(=O)c3ccc(Cl)s3)o2)nn1C	i	i
COc1ccc(N(CC(=O)N2CCN(c3ccccc3)CC2)S(=O)(=O)c2cccnc2)cc1	i	i
CC(C)N1CCc2c(sc(NC(=O)c3nc4ccccc4s3)c2-c2nc3ccccc3s2)C1	i	nt
O=C(NCC1CCN(C(=O)COc2ccccc2)CC1)Nc1ccccc1F	i	i
Cc1ccnc(OCC(=O)N2CCN(c3ccc(Nc4cccnc4)nn3)CC2)n1	nt	i
CCOC(=O)c1cc([N+](=O)[O-])sc1NC(=O)CCCS(=O)(=O)c1ccc(F)cc1	i	nt
Cn1c(=O)c2cc(C(=O)NCCCCO)sc2n(C)c1=O	+	i
COc1ccc(C)cc1NC(=O)C(=O)NCc1ccc2c(c1)OCO2	i	nt
COc1cc(NC(=O)Cc2cccc3ccccc23)ccc1N1CCCCC1=O	i	i
CCOC(=O)c1c(NC(=O)CCCS(=O)(=O)c2ccccc2)sc2ccccc12	i	i
COc1ccc(-c2coc3c4c(ccc3c2=O)OCN(C(C)c2ccccc2)C4)cc1OC (configuration not stated)	i	i
SMILES	GluA2 TARP mod	GIRK2 activator
CCCCN(C)C(=O)CSc1nnc2c(=O)n(Cc3ccc(F)cc3)ccn12	i	i
COc1ccc(CCS(=O)(=O)NCC2CCN(C)CC2)cc1	i	i
Cc1cc(NC(=O)CSc2nc(=O)n(CC3CCCO3)c3c2CCCC3)on1 (configuration not stated)	i	i
CCCCN1CC(c2nc3ccccc3n2CCOc2ccccc2)CC1=O (configuration not stated)	i	nt
N#Cc1ccccc1NC(=O)CSc1nccnc1N1CCSCC1	i	i
COc1ccc(-c2c(NC(=O)c3cccs3)sc3ccccc3c2=O)cc1	i	i
COc1ccc(/C=C\C(=O)Nc2cc(C3CC3)nn2-c2nc(C(C)C)cc(=O)[nH]2)cc1OC	+	i
CC(=O)c1sc2nc(-c3ccco3)c3c(c2c1N)CCCC3	+	nt
Cc1ccc(-c2nnc(NC(=O)c3ccc(S(=O)(=O)N4CCCCC4)cc3)o2)cc1C	i	i
COc1cccc2sc(N(CCN(C)C)C(=O)c3cc(C)n(C)n3)nc12	+	i
CC1CCN(CC(O)COCCOc2ccc(Br)cc2)CC1 (configuration not stated)	+	i
CCOc1ccc(C(=O)Nc2ccc3c(c2)CCCN3C(=O)C2CC2)cc1OCC	i	nt
O=C(NCC1CCN(C(=O)c2cccnc2)CC1)C(=O)Nc1ccc(F)c(Cl)c1	i	i
COc1cc(OC)cc(C(=O)Nc2nnc(-c3ccc(C)cc3C)o2)c1	+	nt
COc1ccc([N+](=O)[O-])cc1NC(=O)c1ccc(S(=O)(=O)N(C)C2CCCC2)cc1	i	nt
